12-LOX inh = Primary qHTS assay for inhibitors of human arachidonate 12S-lipoxygenase (ALOX12): Round 2. purified 12hLO, xylenol orange hydroperoxide absorbance. Polyunsaturated fatty acid lipoxygenase ALOX12 (Homo sapiens), P18054. actives 1.1% (n = 580,000). Potency, µM (titrated, usually from 108 µM), for the others: at the highest dose activity change, negative = inhibition, hits mostly inhibitors; also: % is scaled to controls: 0 for no effect and ±100 for the full control effect
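Hydroperoxide product was detected by ferrous iron/xylenol orange as the 573 to 405 nm absorbance ratio. Arachidonic acid at 40 uM (final) was turned over for 30 min at room temperature by 150 nM human 12hLO, pH 7.0 Hepes buffer, after 15 min compound preincubation.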
HP1b binding inh = HTS for Inhibitors of HP1-beta Chromodomain Interactions with Methylated Histone Tails. Chromobox protein homolog 1 (Homo sapiens), P83916. AlphaScreen HP1-beta / biotin-H3K9me3 peptide binding. Potency, µM (doses to about 114 µM), without a hit: top-dose activity change, negative = inhibition, actives largely listed as inhibitors. actives 0.56% (n = 390,000). AID 540317, 2011; also: nearly all actives have a fitted effect of over 70% in size
Target sequence (P83916 whole entry, looked up): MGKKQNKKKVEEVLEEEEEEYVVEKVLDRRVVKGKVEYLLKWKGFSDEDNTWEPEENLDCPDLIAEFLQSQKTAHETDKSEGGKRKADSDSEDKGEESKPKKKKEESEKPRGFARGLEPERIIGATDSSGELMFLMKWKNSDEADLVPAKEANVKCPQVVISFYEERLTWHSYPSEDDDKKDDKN
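AlphaScreen: HP1-beta (50 nM) preformed 30 min with biotin-H3(1-18)K9me3 peptide (50 nM) in PBS pH 7.4, 0.01% Tween-20. Compound added for 30 min at RT, then streptavidin donor/nickel chelate acceptor beads (10 ug/mL) for 30 min.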
G9a block = qHTS Assay for Inhibitors of Histone Lysine Methyltransferase G9a | Histone-lysine N-methyltransferase EHMT2 (Homo sapiens), Q96KQ7 | G9a H3K9 monomethylation, AlphaScreen, 2 h | Potency, µM (titrated, usually from 102 µM), inactives show top-dose activity, negative = inhibition, most hits filed as inhibitors | actives 8.8% (n = 350,000) | AID 504332, 2011; also: % is scaled to controls: 0 for no effect and ±100 for the full control effect; nearly all actives have a fitted effect of over 75% in size
Target sequence (Q96KQ7 913-1193 limits assumed): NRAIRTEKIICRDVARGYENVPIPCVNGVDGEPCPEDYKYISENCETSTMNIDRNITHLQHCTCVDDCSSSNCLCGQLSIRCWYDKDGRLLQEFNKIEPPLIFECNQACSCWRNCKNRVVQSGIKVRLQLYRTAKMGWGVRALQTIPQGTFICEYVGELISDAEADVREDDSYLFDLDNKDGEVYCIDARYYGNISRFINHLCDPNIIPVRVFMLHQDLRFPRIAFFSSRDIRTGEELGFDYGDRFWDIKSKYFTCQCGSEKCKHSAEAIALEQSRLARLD
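G9a (20 nM) was preincubated 15 min with compound, then reacted 2 h at room temperature with 500 nM biotin-H3K9 peptide and 20 µM SAM. Monomethyl-H3K9 detected by AlphaScreen using anti-H3K9me1 antibody.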
PLK1 PBD inh = qHTS for Inhibitors of PLK1-PDB (polo-like kinase 1 - polo-box domain): Primary Screen; Plk1 PBD binding of FITC phosphopeptide, fluorescence polarization; Potency, µM, for inactives: max response, negative = inhibition, usual class: inhibitors; actives 2.8% (n = 360,000); also: series mostly up to about 57 µM; % is scaled to controls: 0 for no effect and ±100 for the full control effect; nearly all actives have a fitted effect of over 65% in size
BAZ2B inh = qHTS Assay for Inhibitors of BAZ2B; Bromodomain adjacent to zinc finger domain protein 2B (Homo sapiens), Q9UIF8; actives 4.4% (n = 360,000); Potency, µM (top dose mostly 114 µM), for inactives: top-dose activity change, negative = inhibition, actives largely listed as inhibitors; AlphaScreen BAZ2B-H3K14Ac peptide displacement; AID 504333, 2011; also: % is scaled to controls: 0 for no effect and ±100 for the full control effect; nearly all actives have a fitted effect of over 60% in size
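AlphaScreen displacement of biotin-H3(5-23)K14Ac peptide (50 nM final) from BAZ2B (50 nM final) in PBS pH 7.4, 0.01% Tween-20; complex preformed 30 min RT, then compounds (top 110 uM) 30 min RT, beads 20 min dark.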
JMJD2A Tudor = qHTS Assay for Inhibitors of JMJD2A-Tudor Domain. AlphaScreen JMJD2A-Tudor / H3K4me3 peptide binding. Lysine-specific demethylase 4A (Homo sapiens), O75164. actives 4.4% (n = 390,000). Potency, µM (highest dose often 114 µM), for the others: top-dose activity change, negative = inhibition, usual class: inhibitors; also: % is scaled to controls: 0 for no effect and ±100 for the full control effect; nearly all actives have a fitted effect of over 50% in size
Starred values were filed as active, the others as inactive; u = inconclusive; x = not tested or not shown; ! = a repeat was not active; [ ] = remark or other dose. Compounds with a hit are over-represented: about 9% of the library has one in this group of screens. Calls follow the shape of the dose curve; as a rule, active = well fitted curve in the direction sought with a large enough effect; inconclusive = small, poorly fitted or top-dose-only effect, or another doubt; inactive = no such curve, though single readings can be large; an effect the other way counts as inactive or inconclusive. Potency is read from the fitted curve at half-maximal effect.

SMILES	12-LOX inh	HP1b binding inh	G9a block	PLK1 PBD inh	BAZ2B inh	JMJD2A Tudor
COc1ccc(CCNC(=O)c2ccc(Cn3c(=O)c4ccccc4n(Cc4ccc(C)cc4)c3=O)cc2)cc1OC	0%	29%	4%[59 µM]	x	5%	-4%
COC(=O)c1c[nH]c(=O)c2ccccc12	-6%	-17%	x	15µM*	3%	u
COCCCN1C(=O)C(=O)/C(=C(/O)c2ccccc2)C1c1ccc(N(C)C)cc1 (stereo not given)	u	7%	45µM*	-1%	u	u
CCN1CCN(c2ccc(S(=O)(=O)N3CCCCC3)cc2NC(=O)COc2ccccc2)CC1	u	-12%	50µM*	-10%	u	u
CCOC(=O)c1sc2ncn(CC(=O)Nc3ccc(C)cc3C)c(=O)c2c1C	-12%	30%	5%[59 µM]	x	2%	1%
O=C(O)[C@H]1NCCC[C@H]1C(=O)O	x	x	6.7µM*!	x	x	x
CN(C)C(=O)CSc1nc2cc(S(=O)(=O)N3CCOCC3)ccc2o1	u	-24%	x	21µM*	x	-11%
O=C(O)Cc1sc(Nc2ccccc2Cl)nc1-c1ccccc1	u	11%	-4%[59 µM]	x	-22%	-19%
NC(=O)[C@@H]1CN(C(=O)c2ccnnc2)C[C@H]1COc1ccccc1	15%	x	x	x	x	x
Cc1ccc(N2CCN(CCCN3C(=O)C4CCCN4C3=O)CC2)cc1 (stereo not given)	u	24%	8.9µM*	-15%	u	-21%
COc1ccc(-c2nc(C(=O)N3CCN(Cc4cccc(Cl)c4)CC3)cs2)cc1OC	3%	x	x	x	x	x
CC(NC(=O)c1ccc(NS(C)(=O)=O)cc1)c1ccccc1 (stereo not given)	-1%	24%	7%[12.7 µM]	1%	-1%	7%
Cc1nnc(SCC(=O)Nc2nsc(-c3ccc(C(C)(C)C)cc3)n2)s1	-2%	30%	-11%	-29%	-1%	-29%
CCN(CCO)c1ncnc2c1sc1nc(CC(C)C)c3c(c12)CC(C)(C)OC3	0%	21%	1%	0%	-34%	u
CCN=C1SC(CC(=O)Nc2ccc3c(c2)OCO3)C(=O)N1CC (stereo not given)	9%	15%[57 µM]	x	-3%	-9%	-10%
O=C(O)C/C(=C/c1ccc(Br)cc1)c1nc2ccccc2s1	32µM*	x	x	x	x	x
O=C(c1ccccc1Br)N(Cc1ccco1)Cc1ccco1	-12%	5%	-34%[59 µM]	x	u	-32%
COc1cc(CN2CCC(C(=O)NC(C)(C)C)CC2)ccc1OCc1ccccc1	u	x	x	-3%	x	x
O=C(c1csc(Nc2cccc3ccccc23)n1)N1CCc2ccccc2C1	26%	x	x	x	x	x
COc1ccc(N2CCN(C(=O)CCC(=O)NNc3nc4ccccc4c4nc(C)nn34)CC2)cc1	16%	29%	22µM*	-15%	-1%	-12%
CCCc1c(C(=O)Nc2ccc(F)cc2C)cnn1-c1ccccc1	-6%	45%	14%	3%	3%	-10%
COc1ccc(N2Nc3n[nH]c(N)c3N2)cc1	13%	-2%	7.9µM*	0%	-35%	u
CCOC(=O)/C=C/C(=O)N1CCN(C(=O)/C=C/C(=O)OCC)CC1	0%	42%	56µM*	6%	-8%	-3%
O=C1CCCC2=C1C(c1[nH]ncc1Cl)N=C(Nc1nc3ccccc3o1)N2 (stereo not given)	-32%[57.4 µM]	x	x	x	x	x
NCCN(Cc1ccc(Cl)c(Cl)c1)c1ccc(Br)cn1	x	23%	x	x	x	-22%
SMILES	12-LOX inh	HP1b binding inh	G9a block	PLK1 PBD inh	BAZ2B inh	JMJD2A Tudor
S=c1[nH]c(-c2ccccc2)cn1/N=C/c1ccncc1	u	-24%[57 µM]	1.6µM*	u	-22%	0.71µM*
COc1ccc(NC2(c3ccc(Cl)cc3)C(=O)c3ccccc3C2=O)cc1	15%	14µM*	28µM*	-9%	14µM*	56µM*
Cc1sc2nc(CC(=O)NN)[nH]c(=O)c2c1C	13%	-9%	40µM*	17µM*	0%	-10%
COc1ccc(OCC(=O)N/N=C/c2ccc(N(C)C)cc2)cc1	-20%	2%	45µM*	-7%	u	-34%
Cc1nc2c(C)cccn2c1/C(O)=C1\C(=O)C(=O)N(CCN2CCOCC2)C1c1ccncc1 (stereo not given)	u	u	-51%[12.7 µM]	-9%	79µM*	5.6µM*
Oc1c(Br)cc(C2N=C(c3ccccc3)NO2)cc1Br (stereo not given)	28µM*	-26%	37%[0.501 µM]	12µM*	-33%	-19%[11.4 µM]
CS(=O)(=O)NN1C(=O)c2ccccc2NC1c1ccccc1 (stereo not given)	11%	0%	-28%	-25%	11%	-17%[11.4 µM]
O=C(NCCCSc1ccccc1)c1cc(Cl)ccc1O	u	88%	35µM*	-10%	50µM*	33%
COC(=O)c1cc(Br)c(=O)n(CCN2CCCCC2)c1	0%	14%	-4%[59 µM]	2%	-1%	-15%
O=C(c1ccc(CSc2nc3ccncc3[nH]2)cc1)N1CCN(c2cccc(Cl)c2)CC1	1%	13%	45µM*	-2%	35µM*	u
COc1ccccc1NC(=O)CCC(=O)c1ccc(-c2ccccc2)cc1	u	-10%	-10%[59 µM]	30µM*	5%	25µM*
O=C(CCS(=O)(=O)c1ccccc1)Nc1nc2ccc(F)cc2s1	u	27%	-8%	u	13%	-3%
O=C(CSc1nnc(Cn2nnc3ccccc32)o1)Nc1ccc(Cl)cc1	0%	12%	11%[59 µM]	3%	7%	2%
C=CCn1c(SCc2csc(C)n2)nc2sc3c(c2c1=O)CCCCC3	-13%	68%	-3%[59 µM]	-5%	1%	-15%
O=C(O)CNS(=O)(=O)c1ccc2c(c1)CCCC2	-3%	22%	-32%	1%	-18%	-15%
CCc1ccc2occ(CC(=O)N(Cc3ccc(N(C)C)cc3)C3CCS(=O)(=O)C3)c2c1 (stereo not given)	2%	u	13µM*	x	20µM*	40µM*

High-throughput results as filed in PubChem BioAssay.
